Several values for one entry are separate records, joined by “and”; a condition that tells them apart may be missing. Identical values can stand only once. Inconclusive results are not listed. Activity calls are given as the source filed them. Unless noted, calls come from the whole dose curve.
% is set by controls: 0 for no effect and ±100 for the full control effect.

One experiment in a line: p53 small molecule agonists, cell-based qHTS assay: qHTS cell viability counter screen (AID 1963581). Note: nearly all actives have a fitted effect of over 45% in size. Note: potency is the fitted concentration of half-maximal effect. The conditions noted are these: p53RE-bla HCT-116 viability, ATP luminescence, 16 h; series mostly up to 66 µM; activity change, negative = cytotoxicity: at the top concentration. The method in brief: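 Viability was counter-screened in parallel with the p53 agonist reporter by measuring intracellular ATP luminescence in the same HCT-116 p53RE-bla wells after 16 h compound treatment at 37 C.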
On to `S=C=NCCc1ccccc1`, for which the “activity change, negative = cytotoxicity” value is 0% (inactive). As to `Clc1cc(Cl)c(-c2cc(Cl)c(Cl)cc2Cl)cc1Cl`, the “activity change, negative = cytotoxicity” value is 5.05% [at 30.3 µM] (inactive). The same measure, in the same setting: as for `CC1=C2C[C@H]3[C@@H](CC=C4C[C@@H](O)CC[C@@]43C)[C@@H]2CC[C@]12O[C@@H]1C[C@H](C)CN[C@H]1[C@H]2C`, the figure is -13.8% [at 30.3 µM] (inactive); as for `Cc1nc2ccccc2c(=O)n1-c1ccccc1Cl`, -5.36% (inactive). With `ClC1=C(Cl)[C@]2(Cl)[C@H]3[C@H]([C@@H]4C=C[C@H]3C4)[C@@]1(Cl)C2(Cl)Cl`, the Potency entry was “inactive”. Still for that read-out and setting: the entry for `CC(C)[C@@H](C(=O)O[C@@H](C#N)c1cccc(Oc2ccccc2)c1)c1ccc(Cl)cc1` is “inactive”. Regarding `O=C(Cl)c1ccc(Cl)cc1`, the “activity change, negative = cytotoxicity” value was -5.59% (inactive). Still for that read-out and setting: the figure for `CCCCOCN(C(=O)CCl)c1c(CC)cccc1CC` is -6.44% (inactive); for `Nc1ccc([N+](=O)[O-])cc1Cl` it is -0.0709% (inactive); for `CCCCP(CCCC)CCCC` it is -2.42% (inactive). Still for that read-out and setting: as for `CC(C)c1c(CN(C)C(C)Cc2ccccc2)n(C)n(-c2ccccc2)c1=O` (configuration not stated), the figure is 2.09% [at 30.3 µM] (inactive). On to `C[C@]12C/C(=C/O)C(=O)C[C@@H]1CC[C@@H]1[C@@H]2CC[C@@]2(C)[C@H]1CC[C@]2(C)O`, for which the Potency is 36.7 µM (active). Regarding `ClC1=C(Cl)[C@]2(Cl)[C@H]3[C@H]([C@H]4C=C[C@H]3C4)[C@@]1(Cl)C2(Cl)Cl`, the “activity change, negative = cytotoxicity” value is -8.1% (inactive). With `COC(=O)C(c1ccccc1)C1CCCCN1` (configuration not stated), the “activity change, negative = cytotoxicity” value is 0.903% (inactive).

In the case of `CN1C(=O)[C@@H](NC(=O)c2cc3ccccc3[nH]2)N=C(c2ccccc2)c2ccccc21`, the “activity change, negative = cytotoxicity” value was -3.04% [at 30.3 µM] (inactive).

With `CCO[C@H]1O[C@@H]2OC3(C)CC[C@H]4[C@H](C)CC[C@@H]([C@H]1C)[C@@]24OO3`, the “activity change, negative = cytotoxicity” value is 2.22% [at 30.3 µM] (inactive).

As to `O=NN(CCO)CCO`, the “activity change, negative = cytotoxicity” value is 10.9% (inactive). Still for that read-out and setting: the figure for `CCOC(=O)C(Cl)Cc1cc(-n2nc(C)n(C(F)F)c2=O)c(F)cc1Cl` (configuration not stated) is -9.59% (inactive). As to `C[C@H]1O[C@@H](O[C@H]2[C@@H](O)C[C@H](O[C@H]3[C@@H](O)C[C@H](O[C@H]4CC[C@@]5(C)[C@H](CC[C@@H]6[C@@H]5CC[C@]5(C)[C@@H](C7=CC(=O)OC7)CC[C@]65O)C4)O[C@@H]3C)O[C@@H]2C)C[C@H](O)[C@@H]1O`, the Potency is 81.9 nM (active) and 79.3 nM (active). For the compound `[O-][Br+2]([O-])O`, the “activity change, negative = cytotoxicity” value was -9.25% [at 30.3 µM] (inactive). On the same count and under the same terms, the figure for `C[C@@H]1C[C@@H]([C@H](O)CC2CC(=O)NC(=O)C2)C(=O)[C@@H](C)C1` is 0.0282% (inactive); for `Nc1c(Cl)c(F)nc(OCC(=O)O)c1Cl` it is 20.2% (inactive); for `OC(Cc1ccccc1Cl)(Cn1[nH]cnc1=S)C1(Cl)CC1` (configuration not stated) it is 26.4% (inactive). Regarding `N#CC(C#N)=C(C#N)C#N`, the “activity change, negative = cytotoxicity” value was 28.6% (inactive). Regarding `CC1COC(Cn2cncn2)(c2ccc(Oc3ccc(Cl)cc3)cc2Cl)O1` (configuration not stated), the “activity change, negative = cytotoxicity” value is -18% (inactive). The same measure, in the same setting: the figure for `CC1CCCC1` is -7.29% (inactive). The same measure, in the same setting: as for `COCC(C)N(C(=O)CCl)c1c(C)csc1C` (configuration not stated), the figure is -9.31% (inactive); as for `N[C@@H](Cc1ccc(Oc2cc(I)c(O)c(I)c2)c(I)c1)C(=O)O`, 0.291% [at 30.3 µM] (inactive). In the case of `CCOc1cc(Oc2ccc(C(F)(F)F)cc2Cl)ccc1[N+](=O)[O-]`, the Potency entry was “inactive”. Consider `CC(Cc1ccccc1)NCCn1cnc2c1c(=O)n(C)c(=O)n2C` (configuration not stated), for which the “activity change, negative = cytotoxicity” value is 4.83% (inactive).

Consider `Cc1ccc([N+](=O)[O-])[c]2c1[O][Hg]2`, for which the Potency was 8.9 µM (active).

As for `CC1(C)C(C(=O)OC(C#N)c2cccc(Oc3ccccc3)c2)C1(C)C` (configuration not stated), the Potency entry was “inactive”. Same read-out and setting: as for `C=C(C)C(=O)[O][Sn]([CH2]CCC)([CH2]CCC)[CH2]CCC`, the figure is 3.63 µM (active). As to `CCCN(CC1CC1)c1c([N+](=O)[O-])cc(C(F)(F)F)cc1[N+](=O)[O-]`, the “activity change, negative = cytotoxicity” value was -13.4% (inactive). The same measure, in the same setting: as for `COc1ccc(Cc2nccc3cc(OC)c(OC)cc23)cc1OC`, the figure is -13.7% [at 30.3 µM] (inactive); as for `COC1=CC(=O)O[C@@H](/C=C/c2ccc3c(c2)OCO3)C1`, 4.81% (inactive).

As to `Brc1ccc(Oc2ccc(Br)cc2Br)c(Br)c1`, the “activity change, negative = cytotoxicity” value is -27.7% (inactive). Still for that read-out and setting: the figure for `CC(C)N1C(=O)N(c2ccccc2)CSC1=NC(C)(C)C` is -0.979% (inactive); for `COC(=O)COc1ccc(Cl)cc1Cl` it is -2.82% (inactive).

A further experiment in a line: p53 small molecule agonists, cell-based qHTS assay (AID 1963582; active = well fitted activation curve with a large enough effect in the signal ratio in the repeat runs, not every such curve was filed as active; the % refers to the signal ratio). The conditions noted are these: HCT-116 p53RE-bla reporter, beta-lactamase FRET ratio, 16 h; series mostly up to 66 µM; activation: at the top concentration. The method in brief:
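Cells carrying a p53-responsive bla reporter are treated with test compounds for 16 h at 37 C; beta-lactamase activity is then detected with LiveBLAzer B/G FRET substrate after 2 h at room temperature.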
For orientation: In qHTS, concentration-response curves come from the screen itself.
As to `S=C=NCCc1ccccc1`, the “activation” value was -1.55% (inactive).

Turning to `CC1=C2C[C@H]3[C@@H](CC=C4C[C@@H](O)CC[C@@]43C)[C@@H]2CC[C@]12O[C@@H]1C[C@H](C)CN[C@H]1[C@H]2C`, the “activation” value was -5.08% [at 30.3 µM] (inactive). For `ClC1=C(Cl)[C@]2(Cl)[C@H]3[C@H]([C@@H]4C=C[C@H]3C4)[C@@]1(Cl)C2(Cl)Cl`, the Potency entry is “inactive”. As for `CC(C)[C@@H](C(=O)O[C@@H](C#N)c1cccc(Oc2ccccc2)c1)c1ccc(Cl)cc1`, the “activation” value is -1.09% (inactive). On the same count and under the same terms, the figure for `Nc1ccc([N+](=O)[O-])cc1Cl` is -2.16% (inactive); for `CCCCP(CCCC)CCCC` it is -0.476% (inactive). On the same count and under the same terms, as for `CC(C)c1c(CN(C)C(C)Cc2ccccc2)n(C)n(-c2ccccc2)c1=O` (configuration not stated), the figure is 0.046% [at 30.3 µM] (inactive); as for `ClC1=C(Cl)[C@]2(Cl)[C@H]3[C@H]([C@H]4C=C[C@H]3C4)[C@@]1(Cl)C2(Cl)Cl`, -4.37% (inactive).

As for `COC(=O)C(c1ccccc1)C1CCCCN1` (configuration not stated), the “activation” value is 0.162% (inactive). Still for that read-out and setting: the figure for `CCO[C@H]1O[C@@H]2OC3(C)CC[C@H]4[C@H](C)CC[C@@H]([C@H]1C)[C@@]24OO3` is 0.0274% [at 30.3 µM] (inactive); for `O=NN(CCO)CCO` it is 0.157% (inactive). Still for that read-out and setting: as for `[O-][Br+2]([O-])O`, the figure is 1.17% [at 30.3 µM] (inactive). Consider `C[C@@H]1C[C@@H]([C@H](O)CC2CC(=O)NC(=O)C2)C(=O)[C@@H](C)C1`, for which the Potency result is “inactive”.

Regarding `Nc1c(Cl)c(F)nc(OCC(=O)O)c1Cl`, the “activation” value is -0.918% (inactive).

Consider `N#CC(C#N)=C(C#N)C#N`, for which the “activation” value is -7.63% (inactive). The same measure, in the same setting: the figure for `CC1CCCC1` is -1.63% (inactive); for `COCC(C)N(C(=O)CCl)c1c(C)csc1C` (configuration not stated) it is -4.09% (inactive). In the case of `N[C@@H](Cc1ccc(Oc2cc(I)c(O)c(I)c2)c(I)c1)C(=O)O`, the “activation” value is -1.88% [at 30.3 µM] (inactive). On the same count and under the same terms, the figure for `CC(Cc1ccccc1)NCCn1cnc2c1c(=O)n(C)c(=O)n2C` (configuration not stated) is 1.87% (inactive). On the same count and under the same terms, as for `CC1(C)C(C(=O)OC(C#N)c2cccc(Oc3ccccc3)c2)C1(C)C` (configuration not stated), the figure is 0.938% (inactive). Regarding `CCCN(CC1CC1)c1c([N+](=O)[O-])cc(C(F)(F)F)cc1[N+](=O)[O-]`, the “activation” value is -3.64% (inactive). Regarding `Brc1ccc(Oc2ccc(Br)cc2Br)c(Br)c1`, the “activation” value is -1.34% (inactive).

For the compound `COC(=O)COc1ccc(Cl)cc1Cl`, the “activation” value was 0.098% (inactive).

These data come from PubChem BioAssay (Tox21).
